In PubChem BioAssay (EPA / NIEHS):
The source made the active and inactive calls. The calls were made as follows: active = hit-call score of the fitted dose curve at least 0.9, where 1 is the maximum; inactive = score below 0.9.

Tests used:
Conditions in all cases: mRNA level, 48 h; actives raise or lower the signal
[1] = read-out: 3-Hydroxy-3-Methylglutaryl-CoA Synthase 2 (HMGCS2), HMGCS2 (gene 3158); assay: LTEA_HepaRG_HMGCS2: Life Technologies and Expression Analysis (LTEA) Assay for 3-Hydroxy-3-Methylglutaryl-CoA Synthase 2 (HMGCS2) using HepaRG (AID 2283504)
Summary of the method: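 qRT-PCR read-out of HMGCS2 transcript, normalised to three housekeeping genes, in HepaRG cells after 48 h chemical exposure. Eight-point curves from 100 uM, half-log dilutions, 0.5% DMSO vehicle; gain or loss fitted relative to DMSO baseline.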

[2] = read-out: HGF (gene 3082); assay: LTEA_HepaRG_HGF: Life Technologies and Expression Analysis (LTEA) Assay for Hepatocyte Growth Facto (HGF) using HepaRG (AID 2283505)
Summary of the method: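 HepaRG, 48 h dosing, 8-pt half-log series from 100 uM in 0.5% DMSO, duplicates. Readout: TaqMan qRT-PCR of HGF mRNA, housekeeping-normalized; bidirectional curve fit vs DMSO baseline.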

[3] = read-out: Intercellular Adhesion Molecule 1 (ICAM1), ICAM1 (gene 3383); assay: LTEA_HepaRG_ICAM1: Life Technologies and Expression Analysis (LTEA) Assay for Intercellular Adhesion Molecule 1 (ICAM1) using HepaRG (AID 2283507)
Summary of the method: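 HepaRG, 48 h exposure, 8-pt half-log series from 100 uM, 0.5% DMSO vehicle, duplicates. Readout: TaqMan qRT-PCR mRNA, housekeeping-normalized (ACTB/GAPDH/POLR2A). Bidirectional curve fit vs DMSO baseline.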

[4] = read-out: Insulin-like growth factor-binding protein 1 (IGFBP1), IGFBP1 (gene 3484); assay: LTEA_HepaRG_IGFBP1: Life Technologies and Expression Analysis (LTEA) Assay for Insulin-like growth factor-binding protein 1 (IGFBP1) using HepaRG (AID 2283508)
Summary of the method: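 qRT-PCR mRNA read-out (TaqMan, Fluidigm array), normalised to three housekeeping genes; HepaRG cells, 48 h exposure, 8-pt half-log series from 100 uM, 0.5% DMSO vehicle; bidirectional curve fit vs DMSO baseline.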

[5] = read-out: Interleukin 6 (IL6), IL6 (gene 3569); assay: LTEA_HepaRG_IL6: Life Technologies and Expression Analysis (LTEA) Assay for Interleukin 6 (IL6) using HepaRG (AID 2283509)
Summary of the method: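 qRT-PCR read-out of IL6 transcript, normalized to three housekeeping genes, after 48 h chemical exposure of HepaRG cells; 8-point half-log series, top 100 uM, 0.5% DMSO vehicle. Bidirectional curve fitting against DMSO baseline.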

[6] = read-out: Interleukin 6 Receptor (IL6R), IL6R (gene 3570); assay: LTEA_HepaRG_IL6R: Life Technologies and Expression Analysis (LTEA) Assay for Interleukin 6 Receptor (IL6R) using HepaRG (AID 2283510)
Summary of the method: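 Cells were thawed, plated and cultured 48 h, then medium was changed to serum-free induction medium. Chemicals were added in duplicate (100 uM top, half-log steps, 0.5% DMSO) for 48 h. Lysates were analyzed by qRT-PCR for IL6R expression.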

[7] = read-out: Potassium channel subfamily K member 1 (KCNK1), KCNK1 (gene 3775); assay: LTEA_HepaRG_KCNK1: Life Technologies and Expression Analysis (LTEA) Assay for Potassium channel subfamily K member 1 (KCNK1) using HepaRG (AID 2283511)
Summary of the method: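 HepaRG, 48 h exposure, 8-pt half-log series top 100 uM, 0.5% DMSO vehicle, duplicates. Readout: KCNK1 transcript by qRT-PCR (Fluidigm array), housekeeping-normalized; bidirectional curve fit relative to DMSO baseline.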

[8] = read-out: Keratin 19 (KRT19), KRT19 (gene 3880); assay: LTEA_HepaRG_KRT19: Life Technologies and Expression Analysis (LTEA) Assay for Keratin 19 (KRT19) using HepaRG (AID 2283512)
Summary of the method: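 HepaRG, 48 h chemical exposure, 8-pt half-log CRC from 100 uM, 0.5% DMSO vehicle, duplicates. Readout: TaqMan qRT-PCR of KRT19 mRNA, housekeeping-normalized (ACTB/GAPDH/POLR2A). Bidirectional fit vs DMSO baseline.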

[9] = read-out: JUN Transcription Factor, JUN (gene 3725); assay: LTEA_HepaRG_JUN: Life Technologies and Expression Analysis (LTEA) Assay for JUN Transcription Factor using HepaRG (AID 2283513)
Summary of the method: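 Read-out is JUN transcript level by TaqMan qRT-PCR, normalized to ACTB, GAPDH and POLR2A, after 48 h chemical treatment of HepaRG cells. Concentration-response spanned eight half-log points up to 100 uM in 0.5% DMSO.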

[10] = read-out: Lipase C (LIPC), LIPC (gene 3990); assay: LTEA_HepaRG_LIPC: Life Technologies and Expression Analysis (LTEA) Assay for Lipase C (LIPC) using HepaRG (AID 2283514)
Summary of the method: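 HepaRG, 48 h exposure, 8-pt half-log series from 100 uM in 0.5% DMSO, duplicates. Readout: LIPC mRNA by Fluidigm qRT-PCR, housekeeping-normalized (ACTB/GAPDH/POLR2A). Gain or loss fitted bidirectionally against DMSO baseline.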

[11] = read-out: Lipoprotein lipase (LPL), LPL (gene 4023); assay: LTEA_HepaRG_LPL: Life Technologies and Expression Analysis (LTEA) Assay for Lipoprotein lipase (LPL) using HepaRG (AID 2283515)
Summary of the method: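 HepaRG, 48 h exposure, 8-pt half-log dilutions from 100 uM, 0.5% DMSO vehicle, duplicates; qRT-PCR (Fluidigm array) of LPL mRNA vs housekeeping genes; bidirectional curve fit relative to DMSO baseline.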

[12] = read-out: MicroRNA 122 (MIR122), gene 406906; assay: LTEA_HepaRG_MIR122: Life Technologies and Expression Analysis (LTEA) Assay for MicroRNA 122 (MIR122) using HepaRG (AID 2283516); also: the transcript read is the microRNA miR-122
Summary of the method: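 Human liver HepaRG cultures receive test chemicals for 48 h at eight half-log concentrations from 100 uM. Expression is quantified by qRT-PCR with ACTB/GAPDH/POLR2A normalization and fitted bidirectionally against 0.5% DMSO.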

[13] = read-out: matrix metalloproteinase-10 (MMP10), MMP10 (gene 4319); assay: LTEA_HepaRG_MMP10: Life Technologies and Expression Analysis (LTEA) Assay for matrix metalloproteinase-10 (MMP10) using HepaRG (AID 2283517)
Summary of the method: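 Transcript levels come from Fluidigm qRT-PCR normalized to three housekeeping genes, with curves fitted bidirectionally against 0.5% DMSO. Human HepaRG cells were dosed for 48 hours at concentrations up to 100 uM.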

[14] = read-out: MYC, MYC (gene 4609); assay: LTEA_HepaRG_MYC: Life Technologies and Expression Analysis (LTEA) Assay for MYC using HepaRG (AID 2283518)
Summary of the method: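 qRT-PCR read-out of MYC transcript (Fluidigm TaqMan, housekeeping-normalized) after 48 h chemical exposure of HepaRG cells; eight concentrations, top 100 uM, half-log steps. Bidirectional curve fitting against 0.5% DMSO vehicle baseline.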

[15] = read-out: matrix metalloproteinase-3 (MMP3), MMP3 (gene 4314); assay: LTEA_HepaRG_MMP3: Life Technologies and Expression Analysis (LTEA) Assay for matrix metalloproteinase-3 (MMP3) using HepaRG (AID 2283519)
Summary of the method: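 qRT-PCR read-out of MMP3 mRNA (normalised to three housekeeping genes) in HepaRG liver cells after 48 h chemical exposure; 8-point half-log series, top 100 uM, 0.5% DMSO vehicle. Bidirectional curve fitting against DMSO baseline.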

[16] = read-out: Paternally Expressed 10 (PEG10), PEG10 (gene 23089); assay: LTEA_HepaRG_PEG10: Life Technologies and Expression Analysis (LTEA) Assay for Paternally Expressed 10 (PEG10) using HepaRG (AID 2283520)
Summary of the method: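 Human HepaRG cultures are dosed for 48 h across an eight-point half-log series starting at 100 uM, with 0.5% DMSO as vehicle and baseline. Gain or loss of PEG10 transcript is measured by qRT-PCR and fitted in both directions.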

[17] = read-out: Protein phosphatase 2A (PPP2R4), PTPA (gene 5524); assay: LTEA_HepaRG_PPP2R4: Life Technologies and Expression Analysis (LTEA) Assay for Protein phosphatase 2A (PPP2R4) using HepaRG (AID 2283522)
Summary of the method: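 Cells were plated, cultured 48 h, switched to serum-free induction medium, then dosed for 48 h (8 points, max 100 uM, 0.5% DMSO). RNA was isolated and PPP2R4 expression measured by TaqMan qRT-PCR.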

[18] = read-out: Phosphatase and tensin (PTEN), PTEN (gene 5728); assay: LTEA_HepaRG_PTEN: Life Technologies and Expression Analysis (LTEA) Assay for Phosphatase and tensin (PTEN) using HepaRG (AID 2283523)
Summary of the method: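 HepaRG, 48 h exposure, 8-pt half-log series from 100 uM top, 0.5% DMSO vehicle, duplicates. Readout: Fluidigm qRT-PCR of PTEN transcript; housekeeping normalization (ACTB, GAPDH, POLR2A). Gain or loss fitted relative to DMSO baseline.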

[19] = read-out: solute carrier (SLC22A1), SLC22A1 (gene 6580); assay: LTEA_HepaRG_SLC22A1: Life Technologies and Expression Analysis (LTEA) Assay for solute carrier (SLC22A1) using HepaRG (AID 2283524)
Summary of the method: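 qRT-PCR readout (TaqMan, Fluidigm arrays) of SLC22A1 transcript, normalized to three housekeeping genes; bidirectional curve fit relative to 0.5% DMSO vehicle. Differentiated human HepaRG cells, 48 h chemical exposure, top concentration 100 uM, half-log steps, eight points.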

[20] = read-out: Pyruvate Dehydrogenase Kinase 4 (PDK4), PDK4 (gene 5166); assay: LTEA_HepaRG_PDK4: Life Technologies and Expression Analysis (LTEA) Assay for Pyruvate Dehydrogenase Kinase 4 (PDK4) using HepaRG (AID 2283525)
Summary of the method: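 HepaRG (human liver line), 48 h chemical exposure, 8-pt half-log CRC top 100 uM, 0.5% DMSO vehicle, duplicates. Readout: TaqMan qRT-PCR of PDK4 mRNA, housekeeping-normalized; gain/loss fit relative to DMSO baseline.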

Measured: outcome

CS(=O)(=O)OCCCCOS(C)(=O)=O
inactive: all assays above
